The results in this text go back to PubChem BioAssay AID1851 (National Center for Advancing Translational Sciences (NCATS), 2009).

In all, about 16,000 compounds went through this assay and about 5,700 (36%) were called active. Inconclusive results (about 24%) are left out. The list shows a part of the results. A number with no mark means an inactive call. Calls follow the shape of the dose curve; as a rule, active = well fitted curve in the direction sought with a large enough effect; inconclusive = small, poorly fitted or top-dose-only effect, or effect the other way; inactive = no such curve, though single readings can be large or run the other way.
% is scaled to controls: 0 for no effect and ±100 for the full control effect.

In this assay the target is Cytochrome P450 1A2 (Homo sapiens) (UniProt P05177). Kind of assay: Cytochrome panel assay with activity outcomes. The conditions noted are these: recombinant CYP, pro-luciferin dealkylation, luminescence, p450-cyp1a2; series mostly up to 57.1 µM; activity, negative = inhibition: at the top concentration.
Sequence of Cytochrome P450 1A2 (Homo sapiens) (P05177 whole entry, looked up): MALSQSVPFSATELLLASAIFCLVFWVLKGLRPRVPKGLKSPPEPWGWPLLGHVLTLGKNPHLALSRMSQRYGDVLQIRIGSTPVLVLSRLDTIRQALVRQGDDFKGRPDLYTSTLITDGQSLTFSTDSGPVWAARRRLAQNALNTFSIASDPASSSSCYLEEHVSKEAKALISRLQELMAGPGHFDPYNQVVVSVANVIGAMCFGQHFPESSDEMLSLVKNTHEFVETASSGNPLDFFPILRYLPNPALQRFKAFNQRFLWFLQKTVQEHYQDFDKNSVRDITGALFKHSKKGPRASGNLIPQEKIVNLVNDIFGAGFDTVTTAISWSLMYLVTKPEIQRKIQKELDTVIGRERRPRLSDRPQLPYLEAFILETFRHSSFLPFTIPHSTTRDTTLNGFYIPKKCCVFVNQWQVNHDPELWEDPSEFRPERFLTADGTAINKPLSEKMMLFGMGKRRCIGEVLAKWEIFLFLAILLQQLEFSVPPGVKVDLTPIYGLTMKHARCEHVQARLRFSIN
Turning to `CN1CCN(c2ncnc3ccc(-c4ccccc4Cl)cc23)CC1`, the AC50 was 1.58 µM (active).

Consider `CN(C)Cc1ccccc1-c1cc(NCc2ccccc2)ncn1`, for which the “activity, negative = inhibition” value is -21%. On the same count and under the same terms, in the case of `Cc1cc(S(=O)(=O)NCCCN2CCOCC2)ccc1F` it was -23%. On to `Cc1ccc(OCCCn2c(=O)sc3ccccc32)cc1`, for which the “activity, negative = inhibition” value is -65.4%. Regarding `N=C(N)SCCN`, the “activity, negative = inhibition” value was -7.64%. Take `COC(=O)c1ccc(NC(=S)N2CCN(Cc3cccc(C)c3)CC2)cc1`: the “activity, negative = inhibition” value was -18.6%. For `COc1ccc(N2CCN(Cc3nc4c(c(=O)[nH]c(=O)n4C)n3CCCc3ccccc3)CC2)cc1`, the “activity, negative = inhibition” value was -8.33%. Still for that read-out and setting: with `CC(=O)c1c(N2CCC(C(N)=O)CC2)nc(=S)n(-c2ccccc2)c1C` the figure was -0.743%; with `O=S(=O)(O)c1nc2ccccc2n1Cc1ccccc1`, -14.6%. For the molecule `CC1(C)C(=O)NC2=C1C(=O)C(=O)c1ccccc12`, the AC50 is 3.16 µM (active). On to `O=c1c(-c2cccc(Cl)c2)nc2cncnc2n1-c1ccccc1`, for which the AC50 is 2 µM (active). For the molecule `N#Cc1cccc(-c2nccc(NCc3cccnc3)n2)c1`, the AC50 was 0.251 µM (active). Regarding `CC(C)(C)c1ccc(C(=O)NC(Cc2ccccc2)C(=O)O)cc1` (stereo not drawn), the “activity, negative = inhibition” value was 11.9%. On the same count and under the same terms, in the case of `Oc1cc(O)c2c(c1)O[C@@H](c1ccc(O)c(O)c1)[C@H](O[C@@]1(c3cc(O)c(O)c(O)c3)Oc3cc(O)cc(O)c3[C@H](O)[C@@H]1O)C2` it was -13.3% [at 11.4 µM]; in that of `c1cc(CNCCN2CCNCC2)ccn1`, -16% [at 11.4 µM].

Turning to `CO[C@@H]1COC(=O)C/C=C\[C@H](C)COC(=O)[C@H](Cc2ccccc2)NC(=O)C/C=C\[C@H]1C`, the “activity, negative = inhibition” value is 4.04% [at 11.4 µM]. On the same count and under the same terms, with `O=C(CCCCCn1c(=S)[nH]c2cc3c(cc2c1=O)OCO3)N1CCN(C2CCCCC2)CC1` the figure was -22.2%. For the molecule `O=C(O)CN(CCOCCOCCN(CC(=O)O)CC(=O)O)CC(=O)O`, the “activity, negative = inhibition” value is -12.6%.

As to `Cc1ccc(Oc2nn[nH]n2)cc1`, the “activity, negative = inhibition” value was -8.17%. With `COc1ccc(-c2coc3cc(OC)cc(O)c3c2=O)cc1`, the AC50 is 3.16 µM (active). As to `O=C(CN1CCN(c2ccc(Cl)cc2)CC1)Nc1cccc(F)c1`, the AC50 was 12.6 µM (active). As for `CC(C)CN1CC[C@@]2(CCCN(S(=O)(=O)c3ccccc3)C2)C1`, the AC50 is 25.1 µM (active). Same read-out and setting: with `NC1CCN(c2cccc(Cl)n2)CC1` the figure was 15.8 µM (active). Consider `N[C@H](C(=O)O)c1ccc(C(=O)O)c(O)c1`, for which the “activity, negative = inhibition” value was -0.752%. Still for that read-out and setting: with `N#Cc1nc(-c2ccc(OCc3ccccc3)cc2)oc1NCCN1CCOCC1` the figure was -24.4%. As for `CC(C)c1nnc(NC(=O)c2sc3ccccc3c2Cl)s1`, the AC50 is 10 µM (active). The same measure, in the same setting: in the case of `COc1ccccc1CNc1cc(-c2ccccc2OC)ncn1` it was 2.51 µM (active). Turning to `Cn1cc(-c2nc3cnc(N4CCNCC4)nc3n(C3CC3)c2=O)c2ccccc21`, the AC50 was 12.6 µM (active). On to `CC(=O)NC1(c2cccc(F)c2)CCN(CC(=O)NC(C)C)CC1`, for which the “activity, negative = inhibition” value is 21.3%. Turning to `CC(C)CC(=O)N1CCC(N2CCN(c3ccccc3)CC2)CC1`, the “activity, negative = inhibition” value is -29.8%.

As to `OCCNc1nc(SCc2ccccc2)nc2sc3c(c12)CCC3`, the AC50 is 1 µM (active). Same read-out and setting: in the case of `CNC(=O)NC(=S)NC(=O)c1ccc(OC)cc1` it was 10 µM (active); in that of `CN(Cc1ccco1)c1ncnc2ccc(-c3cccc(C#N)c3)cc12`, 0.501 µM (active). On the same count and under the same terms, with `O=C(Nc1cc(C(F)(F)F)ccc1N1CCCCC1)c1ccc(Br)o1` the figure was 0.282 µM (active).

Regarding `Cc1nc2cnc(N3CCN(C)CC3)nc2n(C)c1=O`, the AC50 is 12.6 µM (active). The same measure, in the same setting: with `Cc1ccc(NC(=S)NC2CCCC2)cc1` the figure was 15.8 µM (active). Consider `O=c1c(CCc2ccccc2)nc2cncnc2n1-c1ccccc1`, for which the AC50 was 15.8 µM (active). Take `O=C(CN1C(=O)NC2(CCCCCC2)C1=O)N1CCN(S(=O)(=O)c2ccc(Cl)cc2)CC1`: the “activity, negative = inhibition” value was -8.91%. On the same count and under the same terms, in the case of `CO[C@H]1COC(=O)[C@@H](Cc2ccccc2)NC(=O)[C@@H](C)COC(=O)CCC[C@@H]1C` it was -3.47% [at 11.4 µM].

Take `COC(=O)N1CCC[C@@]2(CCN(c3ncccn3)C2)C1`: the “activity, negative = inhibition” value was -5.87%. Still for that read-out and setting: with `Cc1cccc(N(CC(=O)NC2CCCC2)C(=O)c2cc3cc4cccc(C)c4nc3s2)c1C` the figure was -18.2%; with `COc1ccc(C(=O)NCCCN2CCOCC2)cc1OC`, -0.134%.

Take `COc1ccccc1C(=O)NCCn1cc(SCC(=O)Nc2nnc(C)s2)c2ccccc21`: the AC50 is 12.6 µM (active). Take `O=C(c1ccccc1)c1nn(-c2ccccc2)c(=O)cc1C(F)(F)F`: the AC50 is 0.501 µM (active). As for `N#Cc1cccc(-c2nccc(NCc3ccccc3)n2)c1`, the AC50 is 0.501 µM (active). On to `O=C(c1csnn1)N1CCC2(CCN(Cc3nccs3)CC2)CC1`, for which the “activity, negative = inhibition” value was -4.92%. As for `COc1ccc2nc(N)sc2c1`, the AC50 was 12.6 µM (active). Take `N=C(N)CCNC(=O)[C@@H]1CCC(N)=N1`: the “activity, negative = inhibition” value is -3.4% [at 2.29 µM].
